From PubChem BioAssay (NCI)
This is part of a sample that, as a whole, favours compounds with a hit. Of some 83,000 tested, about 20% had one in any assay.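 Cells were grown in 96-well plates and exposed to the test compound at a single concentration for 48 hours; results are reported as percent growth, with values below 10 considered active.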 Unmarked numbers belong to inactive results. Active and inactive are the calls of the source.

What was measured:
Assay in all cases: NCI-60 one-dose screen, 48 h (100 = growth as untreated, 0 = no growth, -100 = all killed)
Conditions in all cases: 10 µM unless noted
[1] = tested on: EKVX NSCLC
[2] = tested on: SN12C renal
[3] = tested on: UO-31 renal
[4] = tested on: TK-10 renal
[5] = tested on: ACHN renal
[6] = tested on: CAKI-1 renal
[7] = tested on: A498 renal
[8] = tested on: CCRF-CEM leukemia
[9] = tested on: MOLT-4 leukemia
[10] = tested on: SR leukemia
[11] = tested on: RPMI-8226 leukemia
[12] = tested on: OVCAR-5 ovarian
[13] = tested on: OVCAR-4 ovarian
[14] = tested on: IGROV1 ovarian
[15] = tested on: OVCAR-3 ovarian
[16] = tested on: HS 578T breast
[17] = tested on: T-47D breast
[18] = tested on: SK-OV-3 ovarian
[19] = tested on: NCI/ADR-RES ovarian
[20] = tested on: OVCAR-8 ovarian

SMILES	growth [1]	growth [2]	growth [3]	growth [4]	growth [5]	growth [6]	growth [7]	growth [8]	growth [9]	growth [10]	growth [11]	growth [12]	growth [13]	growth [14]	growth [15]	growth [16]	growth [17]	growth [18] [%]	growth [19] [%]	growth [20]
CO/N=C1\CCc2c(sc(NC(=O)c3cccc(C(F)(F)F)c3)c2C(N)=O)C1	30.7%	15.6%	-16.4% (active)	-17.1% (active)	-23.7% (active)	11.3%	-43.3% (active)	67.9%	84.1%	37.1%	35.4%	41.4%	-45.4% (active)	11.9%	7.66% (active)	5.79% (active)	-18.5% (active)			
COc1ccc2[nH]cc(-c3cc(N)n4nc(-c5c[nH]c6ccc(OC)cc56)cc4n3)c2c1	80.1%	-64% (active)	-22.8% (active)	16.5%	-31.9% (active)	-52.1% (active)	83.1%	0.363% (active)	-2.24% (active)	-23.6% (active)	-22.7% (active)		-8.27% (active)	44.5%	103%	121%	-21.7% (active)	144	88.6	
Cn1c(SCC(=O)c2cccs2)nc2ccccc2c1=O	73.1%	91.8%	84.5%	177%	91.7%	82.1%	63.9%	80.3%	87%	90.4%	81.7%	109%	92.9%	74.8%	98%	90.8%	54.2%			97.5%
O=C(c1ccc(O)cc1)C1[C@H](c2ccc(Cl)cc2)[C@@H](c2ccccc2)NC12C(=O)Nc1ccc(Cl)cc12 (some centres undefined)	48.1%	-1.78% (active)	35.4%	66.9%	16.8%	29.5%	50.8%	40.4%	10.3%	9.52% (active)	26.4%		47.1%	38.9%	33.1%	60.5%	31.4%	94.6	36.2	47.7%
CC(=O)Nc1cc(F)cc(-c2ccc3[nH]cc(-c4ccccc4)c3n2)c1	43.7%	32.7%	10.1%	48.6%	15.9%	-37.1% (active)	-20.1% (active)	16.9%	9.24% (active)	-1.91% (active)	5.72% (active)	27.4%	42.4%	25.7%	32.5%	10.5%	26.8%	13.6	33.5	
COc1ccc(C(=O)c2cc(C(=O)/C=C/c3c(Cl)cccc3Cl)c3cc(C)ccn23)cc1	92.1%	94.2%	96.6%	119%	101%	89.9%	86.4%	99.8%	96.4%	97%	92.6%	102%	106%	95.9%	103%	95.7%	91.7%			100%
O=C1Nc2ccccc2Oc2ccc(S(=O)(=O)CC3CO3)cc21 (centres undefined)	75.2%	71.5%	65.9%	91.6%	46.4%	44.1%	102%	25.7%	42.8%	0.309% (active)		85.5%	70.1%	62.3%		60.6%	47.5%	122	98.2	64.3%
CCOC(=O)c1sc(NCC(=O)Nc2cccc([N+](=O)[O-])c2)c(C(=O)OCC)c1C	-22.3% (active)	-11.5% (active)	-64.6% (active)	-12.2% (active)	-62.4% (active)	-17.5% (active)	-38% (active)	7.16% (active)	6.63% (active)	19.3%		-13.7% (active)	-26% (active)	-41% (active)	-4.13% (active)	-10.4% (active)	-10.9% (active)			1.78% (active)
